Source: PubChem (several laboratories)
The list is not random: actives were taken first. Their share in the collection is about 3%.
Peg3 prom inh: inhibitors of Peg3 promoter; HeLa PEG-Prom luciferase reporter, luminescence, overnight; inhibition, % at 20 µM; 360,000 tested, 1.7% active;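 active means inhibition of at least 50% at 20 µM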
EWS-Fli block: EWS/Fli transcriptional activity inhibition. 350,000 tested, 0.67% active. A673 NR0B1-luciferase reporter, viability-normalised. inhibition, % at 12.6 µM;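 active means mean inhibition of at least 50% after viability correction, with every replicate also passing that limit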;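 further: firefly luciferase signal divided by Alamar Blue viability fluorescence both relative to DMSO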
TRPM1 prom inh: MITF TRPM1 promoter inhibition in SK-MEL-5 cells; SK-MEL-5 TRPM1 promoter luciferase, 24 h; inhibition, % at 12.5 µM; 330,000 tested, 0.83% active;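 active means mean inhibition across replicates of 60% or more, whatever share of single replicates reaches that level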
PAX8 reporter: lowers PAX8-driven luciferase in RMG-I cells; RMG-I TPO-luciferase reporter, SteadyGlo, 24 h; AID 652154; inhibition, % at 12.6 µM; 360,000 tested, 1.2% active;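 active means mean replicate inhibition at least 60% with every replicate also reaching 60%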;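 further: luciferase light reporting Pax8 driven TPO promoter activity; plate controls were median of neutral control wells for no effect and mitoxantrone controls for full effect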
ABHD5 PLIN5 PPI: ABHD5-PLIN5 protein interaction inhibition; 360,000 tested, 0.78% active; AID 602281; inhibition, % at 4 µM; Q00G26+Q8WTS1; Split G. princeps luciferase complementation, luminescence, 4 h;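 active means inhibition above the mean inhibition across every tested compound plus 3 SD, cut at about 22% in these data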;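 further: 0% = DMSO only wells and the 100% control is not disclosed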
Shn3 inh set2: reduces Shn3 3'UTR luciferase signal in osteoblasts. 360,000 tested, 0.52% active. Clone20 osteoblast Shn3 3'UTR firefly luciferase, 24 h. inhibition, % at 12.5 µM;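 active means mean inhibition of at least 75% with every replicate also reaching 75%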;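 further: 0% = median of neutral control wells and 100% = pilot-screen positive control compound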
* marks the source's active call; other numbers are inactive results; ! = not confirmed by another sample.

Results for COc1cccc2sc(Nc3nc(-c4ccncc4)cs3)nc12 ?
Peg3 prom inh: -4; EWS-Fli block: 63*; TRPM1 prom inh: -5; PAX8 reporter: -3; ABHD5 PLIN5 PPI: 2; Shn3 inh set2: 20

How did Cc1noc(C)c1NC(=O)Nc1ccc2c(c1)C(=O)N([C@H](C)CO)C[C@H](C)[C@H](CN(C)S(=O)(=O)c1ccccc1)OCCCC[C@@H](C)O2 do in these assays?
EWS-Fli block: -4; PAX8 reporter: -19

Results for COC(=O)C1=C(C(=O)OC)[C@@H]2N(Cc3ccccc3)c3ccccc3[C@@]23C[C@@H](C(=O)OC)N(C(=O)c2ccc(Br)cc2)C3=N1 ?
Peg3 prom inh: 84*; TRPM1 prom inh: -4; ABHD5 PLIN5 PPI: -6; Shn3 inh set2: 97*

How did Cc1cccc(N2C(=O)C(Oc3ccc(Cl)cc3Cl)C2C=O)c1C (stereo not given) do in these assays?
Peg3 prom inh: 69*; TRPM1 prom inh: 13; PAX8 reporter: 7; ABHD5 PLIN5 PPI: 10; Shn3 inh set2: -6

How did C[C@@H]1CN([C@H](C)CO)C(=O)c2cc(NC(=O)C3CCCCC3)ccc2O[C@@H](C)CCCCO[C@@H]1CN(C)C(=O)Nc1ccccc1 do in these assays?
EWS-Fli block: -6; PAX8 reporter: -11

How did C[C@@H]1CCCCO[C@@H](CN(C)Cc2ccc(Cl)c(Cl)c2)[C@H](C)CN([C@@H](C)CO)C(=O)c2cc(NS(=O)(=O)c3ccccc3)ccc2O1 do in these assays?
EWS-Fli block: 10; PAX8 reporter: 95*

What do the screens show for `CO[C@H]1CN(C)C(=O)c2ccc(NC(=O)NC(C)C)cc2OC[C@H](C)N(C)C[C@H]1C`?
EWS-Fli block: 3

Results for Cc1ccc(S(=O)(=O)ON2C(=O)c3cccc4cccc(c34)C2=O)cc1 ?
Peg3 prom inh: 13; EWS-Fli block: -16; TRPM1 prom inh: 12; PAX8 reporter: 21; ABHD5 PLIN5 PPI: -10; Shn3 inh set2: -17

How did CCC(=O)N(C)C[C@H]1Oc2cc(C#Cc3ccccn3)ccc2S(=O)(=O)N([C@@H](C)CO)C[C@@H]1C do in these assays?
EWS-Fli block: -4

Results for C[C@@H]1CCCCO[C@@H](CN(C)S(=O)(=O)c2ccccc2)[C@H](C)CN([C@@H](C)CO)C(=O)c2cc(NC(=O)NC3CCCCC3)ccc2O1 ?
EWS-Fli block: 3; PAX8 reporter: 10

How did COc1ccc(OC)c(C=C2CCc3ccccc3C2=O)c1 do in these assays?
Peg3 prom inh: 8; EWS-Fli block: 42; PAX8 reporter: 11; ABHD5 PLIN5 PPI: 8; Shn3 inh set2: -4

How did O=C(NCC1CCCCC1)C1(CC2CC(c3ccc(Cl)cc3)=NO2)CCNCC1 (stereo not given) do in these assays?
Peg3 prom inh: 97*; EWS-Fli block: -3; TRPM1 prom inh: 25; PAX8 reporter: 1; ABHD5 PLIN5 PPI: 11; Shn3 inh set2: -5

What do the screens show for `CCc1ccc(-n2c(O)c(C=NCCN(CC)CC)c(=O)[nH]c2=O)cc1`?
Peg3 prom inh: 7; TRPM1 prom inh: 4; ABHD5 PLIN5 PPI: -3; Shn3 inh set2: 96*

What do the screens show for `COc1ccc(OC)c2sc(N(CCCN(C)C)C(=O)CCS(=O)(=O)c3ccccc3)nc12`?
Peg3 prom inh: 109*; EWS-Fli block: 43; TRPM1 prom inh: 21; PAX8 reporter: 108*; ABHD5 PLIN5 PPI: 39*; Shn3 inh set2: 19

Results for Cc1ccccc1NC(=O)/C=C/c1cccs1 ?
Peg3 prom inh: -230; EWS-Fli block: -109; TRPM1 prom inh: -51; PAX8 reporter: -83; ABHD5 PLIN5 PPI: -5; Shn3 inh set2: -131

Results for COc1ncnc2c1ncn2CCCNCCCN1CCCC1=O ?
Peg3 prom inh: 1; EWS-Fli block: 2; PAX8 reporter: 72*; ABHD5 PLIN5 PPI: 10; Shn3 inh set2: -11

Results for CN1CCN(C(=O)C2=C[C@H](c3ccccc3)C[C@H](OCCCCO)O2)CC1 ?
EWS-Fli block: -10; PAX8 reporter: -6

How did COc1ccc(NS(=O)(=O)c2cccc(C(=O)NCCCN3CCCC3=O)c2)cc1 do in these assays?
Peg3 prom inh: 4; EWS-Fli block: 1; TRPM1 prom inh: -6; PAX8 reporter: 7; ABHD5 PLIN5 PPI: -2; Shn3 inh set2: -5

How did C[C@@H]1CN([C@@H](C)CO)C(=O)c2cc(NC(=O)c3ccncc3)ccc2O[C@@H](C)CCCCO[C@@H]1CN(C)S(=O)(=O)c1ccc(F)cc1 do in these assays?
EWS-Fli block: -4

How did CCc1ccc(-c2cc(C(=O)Nn3cnnc3)c3ccccc3n2)cc1 do in these assays?
Peg3 prom inh: 37; EWS-Fli block: 78*; TRPM1 prom inh: 66*; ABHD5 PLIN5 PPI: -2; Shn3 inh set2: 15

How did O=C1c2ccccc2-c2nc3ccccc3nc21 do in these assays?
Peg3 prom inh: -215; TRPM1 prom inh: -31; ABHD5 PLIN5 PPI: -10; Shn3 inh set2: -89

Results for C[C@H]1[C@H](C)CC[C@]2(C(=O)O)CC[C@]3(C)C(=CC[C@@H]4[C@@]5(C)CC[C@H](O)C(C)(C)[C@@H]5CC[C@]43C)[C@H]12 ?
Peg3 prom inh: 53*; EWS-Fli block: -2; TRPM1 prom inh: 4; PAX8 reporter: 4; ABHD5 PLIN5 PPI: -1; Shn3 inh set2: -6

Results for COc1ccc(-c2csc3ncnc(Sc4nnnn4C)c23)cc1 ?
Peg3 prom inh: 69*; EWS-Fli block: -3; TRPM1 prom inh: 7; PAX8 reporter: 101*; ABHD5 PLIN5 PPI: 11; Shn3 inh set2: 19

What do the screens show for `Cc1ccc(NC(=O)c2ccc(Cl)c(N3C(=O)C=CC3=O)c2)cc1`?
Peg3 prom inh: 101*; TRPM1 prom inh: 38; ABHD5 PLIN5 PPI: 39*; Shn3 inh set2: 92*

What do the screens show for `O=C(Nc1cccc(F)c1)N1CC(=O)N2[C@H](CO)[C@@H](c3ccc(-c4ccccc4)cc3)[C@@H]2C1`?
EWS-Fli block: 1; PAX8 reporter: -33

What do the screens show for `COc1ccc2c3c([nH]c2c1)[C@H](CO)N(C(=O)C1CCC1)CC31CN(Cc2cccc(F)c2)C1`?
EWS-Fli block: 2; PAX8 reporter: -14

Results for CCC(=O)Oc1ccc2oc(=O)cc(C)c2c1 ?
Peg3 prom inh: -20; TRPM1 prom inh: -10; PAX8 reporter: -29; ABHD5 PLIN5 PPI: 0; Shn3 inh set2: -19

What do the screens show for `Clc1ccc2c(c1)C(N1CCNCC1)Cc1ccccc1S2` (stereo not given)?
Peg3 prom inh: 104*; TRPM1 prom inh: 94*; ABHD5 PLIN5 PPI: 33*; Shn3 inh set2: -7

How did Cc1cc(C)nc(SC2=CS(=O)(=O)c3ccccc32)n1 do in these assays?
Peg3 prom inh: 34; TRPM1 prom inh: 7; PAX8 reporter: 47; ABHD5 PLIN5 PPI: 2; Shn3 inh set2: 32
